The text below walks through data of PubChem BioAssay AID504332 (National Center for Advancing Translational Sciences (NCATS), 2011).

Hit rate of the full screen: of about 350,000 compounds, about 31,000 (8.9%) were called active. Not shown: some 15% with an inconclusive outcome. The sample as a whole holds a higher share of actives than the screen did. Values without a mark were called inactive. Calls follow the shape of the dose curve; as a rule, active = well fitted inhibition curve with a large enough effect; inconclusive = small, poorly fitted or top-dose-only effect; inactive = no such curve, though single readings can be large or run the other way.
% is scaled to controls: 0 for no effect and ±100 for the full control effect; potency is read from the fitted curve at half-maximal effect.

Histone-lysine N-methyltransferase EHMT2 (Homo sapiens), sequence (Q96KQ7 913-1193 limits assumed): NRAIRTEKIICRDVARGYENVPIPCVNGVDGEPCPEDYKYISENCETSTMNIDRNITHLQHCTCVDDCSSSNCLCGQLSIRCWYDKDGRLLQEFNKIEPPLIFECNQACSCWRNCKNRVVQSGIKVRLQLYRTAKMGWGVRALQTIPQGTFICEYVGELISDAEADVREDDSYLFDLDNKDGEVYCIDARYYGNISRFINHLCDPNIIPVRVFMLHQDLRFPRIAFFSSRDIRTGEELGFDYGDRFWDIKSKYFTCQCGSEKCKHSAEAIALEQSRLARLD

This experiment concerns the target Histone-lysine N-methyltransferase EHMT2 (Homo sapiens) (UniProt Q96KQ7). Put plainly: qHTS Assay for Inhibitors of Histone Lysine Methyltransferase G9a. Also: nearly all actives have a fitted effect of over 75% in size. The note with it: G9a H3K9 monomethylation, AlphaScreen, 2 h; series mostly up to 59 µM; activity, negative = inhibition: at the top concentration. In a few lines:
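Enzyme 20 nM + cpd, 15 min RT; add b-H3K9 pep 500 nM / SAM 20 uM; 2 h RT; anti-H3K9me1 Ab 0.5 ug/mL + SA donor / anti-rabbit acceptor beads 20 ug/mL each, 10 min; AlphaScreen read.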
`Cc1ccc(C(=O)Nc2ccn(C)n2)cc1`: the “activity, negative = inhibition” value was 0.254% [at 12.7 µM].

Turning to `Cc1noc(C)c1C(=O)OCC(=O)/C=C1\N(C)c2ccccc2C1(C)C`, the “activity, negative = inhibition” value is -35.1%.

Regarding `CC1(C)CC(=O)C=C(c2cccc3c2Oc2ccccc2S3)C1`, the activity, negative = inhibition was -4.23% [at 0.501 µM].

As to `Cc1csc(NC(=O)C2=COCCO2)n1`, the activity, negative = inhibition is 2.32% [at 102 µM].

With `COc1cccc(CNC(=O)C2CCC(CNS(=O)(=O)c3cccs3)CC2)c1` (stereo unspecified), the “activity, negative = inhibition” value was -20%.

Turning to `COc1cccc(N=C2SC(C(=O)Nc3cccc(Cl)c3)CC(=O)N2C)c1` (stereo unspecified), the “activity, negative = inhibition” value was 12.3%.

`COc1ccc(/C=C2/C(=O)OCc3cc(OC)c(OC)cc32)c(OC)c1`: the “activity, negative = inhibition” value is 20.5%.

`CCC(c1nnnn1C1CCCC1)N1CCN(C(=O)c2ccco2)CC1` (stereo unspecified): the Potency was 17.8 µM (active).

On to `CCN1C(=O)c2ccccc2Sc2ccc(NC(=O)Cc3ccc(OC)cc3)cc21`, for which the “activity, negative = inhibition” value is 10.7%.

Turning to `COC(=O)C1=C(NC(=O)C(C)(C)C)CCS1`, the Potency is 1.41 µM (active).

Consider `C/C(=N/NC(=O)C1COc2ccccc2O1)c1ccco1` (stereo unspecified), for which the “activity, negative = inhibition” value was 0.125%.

`COc1cccc(CNC(=O)c2ccc3c(c2)sc2nc(-c4cccc(OC)c4)cn23)c1`: the “activity, negative = inhibition” value was -1.93%.

As to `COC(=O)c1[nH]c2ccccc2c1NC(=O)CN1CCCc2ccccc21`, the Potency was 44.7 µM (active).

In the case of `CCOC(=O)c1ccc(NC(=O)CSc2nc3c([nH]c4ccccc43)c(=O)n2C)cc1`, the “activity, negative = inhibition” value is 4.03%.

In the case of `CC(C)(C)c1ccc(C(=O)N2CCC(c3nc(-c4ccc(S(=O)(=O)N5CCCC5)cc4)no3)CC2)cc1`, the “activity, negative = inhibition” value was -29%.

Consider `C[C@]1(C(=O)NCCc2c[nH]c3ccccc23)C=C[C@@H](Cc2ccccc2)N1C(=O)c1ccccc1`, for which the Potency is 50.1 µM (active).

As to `COc1ccc(C2=NC3(CCCCC3)N(CC(=O)Nc3ccc(C(C)C)cc3)C2=O)cc1`, the “activity, negative = inhibition” value is 1.04%.

Regarding `CCc1cc2c(-c3ccccc3)cc(=O)oc2c2c1OCN(Cc1ccc(C)cc1)C2`, the “activity, negative = inhibition” value is 29.3%.

In the case of `CCOC(=O)C1=C(C)NC2=C(C(=O)CC(C)(C)C2)C1c1ccsc1` (stereo unspecified), the “activity, negative = inhibition” value is 1.73% [at 12.7 µM].

As to `Cc1[nH]c2ccc(C(=O)N3CCN(C)CC3)cc2c1C`, the activity, negative = inhibition was 9.51% [at 102 µM].

Regarding `CCN(CCCNC(=O)c1c(C)oc2ncn(CC(C)C)c(=O)c12)Cc1ccccc1`, the “activity, negative = inhibition” value is -2.01%.

For `CCN(C(=O)COC(=O)Cc1c(F)cccc1Cl)c1c(N)n(Cc2ccccc2)c(=O)[nH]c1=O`, the activity, negative = inhibition is 1.45% [at 12.7 µM].

For `CC1(C)Oc2ccc3ccc(=O)oc3c2/C(=C/NCCO)C1=O`, the Potency was 35.5 µM (active).

In the case of `Cc1cccc(CSc2nc3c(c(=O)n2C)SCC3)c1`, the Potency is 50.1 µM (active).

Regarding `COc1ccccc1N1CCN(C(=O)C2Cc3ccccc3CN2C(=O)c2ccco2)CC1` (stereo unspecified), the “activity, negative = inhibition” value was 12.2%.

For the molecule `COc1ccccc1N(C(=O)Cn1nnc2ccccc21)C(C(=O)NCc1ccco1)c1ccc(C)o1` (stereo unspecified), the Potency was 50.1 µM (active).

Turning to `CN(CC(=O)NC(=O)Nc1ccccc1F)Cc1ccccc1`, the “activity, negative = inhibition” value is 2.2% [at 0.501 µM].

As for `O=C(CSc1nc2nccnc2c(=O)n1Cc1cccs1)Nc1ccccc1F`, the “activity, negative = inhibition” value is 2.38% [at 102 µM].

Regarding `O=C(COc1ccccc1Cl)Nc1ccc2nc(SCC(=O)N3CCCC3)sc2c1`, the “activity, negative = inhibition” value is -7.03%.

In the case of `COC(=O)c1ccc(C)c(NC(=O)C2CC(=O)N(C3CCCC(C)C3C)C2)c1` (stereo unspecified), the “activity, negative = inhibition” value is -4.66%.

Turning to `COc1ccc(CN(C)C(=O)c2cc(-c3ccc(C)cc3C)nc3ccccc23)c(OC)c1OC`, the “activity, negative = inhibition” value is -28.5% [at 102 µM].

On to `COc1ccc(SCc2cc(=O)c3ccc(C)c(C)c3[nH]2)cc1`, for which the “activity, negative = inhibition” value was 4.13%.

For `COc1cccc(NC(=O)CCNS(=O)(=O)c2ccc3c(c2)oc(=O)n3C)c1`, the activity, negative = inhibition was 1.31% [at 0.0925 µM].

For the molecule `COc1ccc(OC)c(-n2c(=S)[nH]c3cc(C(=O)N4CCCCC4)ccc3c2=O)c1`, the activity, negative = inhibition is -50% [at 102 µM].

As to `COc1ccccc1C(=O)Nc1ccc(C)c(S(=O)(=O)N2CCCCC2)c1`, the activity, negative = inhibition is -43% [at 102 µM].

Take `CCOc1cc(/C=C(\C#N)c2nc(-c3cccs3)c(NC(C)=O)s2)ccc1O`: the “activity, negative = inhibition” value was 8.33%.

For `O=C(Nc1ccc(OC(F)(F)F)cc1)c1cc2c(=O)n3ccccc3nc2s1`, the “activity, negative = inhibition” value is -27.2%.

For the molecule `CCCC(=O)N(CCc1ccccc1)Cc1nc2ccccc2c(=O)[nH]1`, the “activity, negative = inhibition” value is 10.1%.

In the case of `CCN(C(=O)CSc1ncnc2sccc12)c1c(N)n(Cc2ccccc2)c(=O)[nH]c1=O`, the “activity, negative = inhibition” value was -8.47%.

Take `CCCc1ccc(OCCNC(=O)c2ccco2)cc1`: the “activity, negative = inhibition” value is 12.8% [at 102 µM].

Regarding `CCOc1ccc2nc(N3CCC(C(=O)Nc4cc(C)ccc4C)CC3)sc2c1`, the “activity, negative = inhibition” value was -3.63%.

As for `O=S(=O)(c1ccccc1)c1nc(Cc2ccccc2)oc1N1CCOCC1`, the Potency was 7.08 µM (active).

With `Cc1ccc(N2CC(c3nnc(Cc4ccccc4Cl)o3)CC2=O)cc1` (stereo unspecified), the “activity, negative = inhibition” value is -22.7%.

Turning to `O=C(COc1ccccc1Cl)N1N=C(c2cccs2)CC1c1ccco1` (stereo unspecified), the “activity, negative = inhibition” value was -17.2% [at 12.7 µM].

For `CN1CCN(CC(=O)Nc2sc3c(c2C#N)CCC(C(C)(C)C)C3)CC1` (stereo unspecified), the “activity, negative = inhibition” value is 2.75% [at 12.7 µM].

As to `Cc1ccc(S(=O)(=O)c2nc(-c3ccco3)oc2SCC(=O)Nc2ccc(F)cc2)cc1`, the “activity, negative = inhibition” value was 0.772%.
